36 compounds from PubChem BioAssay AID602143 (Vanderbilt Specialized Chemistry Center, 2011) can be followed below.

Values joined by “and” are separate entries in the source; they are usually repeats but may differ in a detail not shown here. Equal values may be shown once. Some compounds were tested as several samples or in several runs, with calls that do not always agree. Active and inactive are the calls of the source. No stated cut-off is given here; in the data, active means remaining activity below about 50%; inactive means the rest.

For this assay, the target named is Phospholipase D2 (Homo sapiens) (UniProt O14939). Briefly: PLD2 inhibitors in cells, cell-based, HEK293, single concentration (AID 602143).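 Further: tested at 200 nM.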 The conditions noted are these: HEK293 cellular PLD2 activity, percent of control; stronger effect = lower value.
Phospholipase D2 (Homo sapiens), sequence (O14939 whole entry, looked up): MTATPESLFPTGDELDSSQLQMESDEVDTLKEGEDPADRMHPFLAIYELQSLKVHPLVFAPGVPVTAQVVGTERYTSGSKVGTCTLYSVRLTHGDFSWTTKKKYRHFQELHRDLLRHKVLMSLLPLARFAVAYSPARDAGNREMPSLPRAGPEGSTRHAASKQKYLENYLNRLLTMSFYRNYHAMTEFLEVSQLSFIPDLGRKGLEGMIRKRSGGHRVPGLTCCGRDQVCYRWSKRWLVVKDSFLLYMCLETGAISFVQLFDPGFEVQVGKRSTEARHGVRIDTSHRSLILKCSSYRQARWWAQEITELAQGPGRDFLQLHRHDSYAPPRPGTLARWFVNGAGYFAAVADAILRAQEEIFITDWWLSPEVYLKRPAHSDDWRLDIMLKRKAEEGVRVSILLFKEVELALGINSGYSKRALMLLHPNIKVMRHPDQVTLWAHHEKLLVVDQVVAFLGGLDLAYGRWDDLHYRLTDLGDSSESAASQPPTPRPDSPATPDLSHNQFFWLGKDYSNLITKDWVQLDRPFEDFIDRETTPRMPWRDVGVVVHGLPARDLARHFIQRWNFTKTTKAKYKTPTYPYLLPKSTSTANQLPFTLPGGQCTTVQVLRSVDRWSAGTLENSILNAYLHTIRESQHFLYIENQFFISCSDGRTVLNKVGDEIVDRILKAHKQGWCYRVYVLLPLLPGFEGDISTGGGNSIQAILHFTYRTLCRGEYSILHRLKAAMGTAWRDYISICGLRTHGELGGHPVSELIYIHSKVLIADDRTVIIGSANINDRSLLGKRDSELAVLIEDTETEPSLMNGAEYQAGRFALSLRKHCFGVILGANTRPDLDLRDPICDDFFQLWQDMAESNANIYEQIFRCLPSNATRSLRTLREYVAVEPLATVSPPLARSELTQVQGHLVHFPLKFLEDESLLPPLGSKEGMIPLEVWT
Phospholipase D2 (Homo sapiens), sequence (O14939 whole entry, looked up): as above
For the compound `CCCCCC(=O)N(CCN1CCC2(CC1)C(=O)NCN2c1cccc(F)c1)C(=O)CCCCC`, the remaining activity is 73.1% (inactive).
The result for `O=C(NCCCCCCN1CCC2(CC1)C(=O)NCN2c1ccccc1)c1ccc2ccccc2c1` reads 133% (inactive).
As to `O=C(NCCN1CCC2(CC1)C(=O)NCN2c1ccccc1)c1cccnn1`, the remaining activity is 88.2% (inactive).
On to `COc1cccc(C(=O)NCCN2CCC3(CC2)C(=O)NCN3c2ccccc2)n1`, for which the remaining activity was 60.7% (inactive).
On to `O=C(NCCN1CCC2(CC1)C(=O)NCN2c1cccc(F)c1)c1cnc2ccccc2c1`, for which the remaining activity is 5.53% (active).
In the case of `O=C1c2ccccc2C(=O)N1CCN1CCC2(CC1)C(=O)NCN2c1ccccc1`, the remaining activity was 86.5% (inactive).
The result for `CC1(C)C(C(=O)NCCN2CCC3(CC2)C(=O)NCN3c2ccccc2)C1(C)C` reads 122% (inactive); that for `C[C@@H](CN1CCC2(CC1)C(=O)NCN2c1ccccc1)NC(=O)[C@@H]1C[C@H]1c1ccccc1`, 75.9% (inactive).
In the case of `O=C(NCCN1CCC2(CC1)C(=O)NCN2c1cccc(Cl)c1)c1cnc2ccccc2c1`, the remaining activity is 45.2% (active).
The result for `O=C(NCCN1CCC2(CC1)C(=O)NCN2c1ccc(Br)cc1)c1ccc(F)cc1` reads 73.2% (inactive).
The result for `Nc1ccc(C(=O)NCCN2CCC3(CC2)C(=O)NCN3c2ccccc2)cc1OC(F)(F)F` reads 97.3% (inactive).
The result for `O=C1NCN(c2ccccc2)C12CCN(CCN1CCCC1)CC2` reads 84.9% (inactive); that for `O=C(NCCN1CCC2(CC1)C(=O)NCN2c1ccc(F)cc1)c1ccc2ccccc2c1`, 34.3% (active).
On to `Cc1ccccc1C(=O)N(CCN1CCC2(CC1)C(=O)NCN2c1cccc(F)c1)C(=O)c1ccccc1C`, for which the remaining activity is 106% (inactive).
The value for `O=C(NCCN1CCC2(CC1)C(=O)NCN2c1ccc(Cl)cc1)c1ccc2ccccc2c1` was 54.4% (inactive); that for `O=C(NCCN1CCC2(CC1)C(=O)NCN2c1ccccc1)c1cc(-c2ccccc2)no1` was 88.3% (inactive).
The value for `O=C(c1cnc2ccccc2c1)N1CC(N2CCC3(CC2)C(=O)NCN3c2ccccc2)C1` was 70% (inactive); that for `O=C(NCCN1CCC2(CC1)C(=O)NCN2c1ccccc1)c1cc2ccccc2s1` was 10.3% (active).
The value for `O=C(C1CC1c1ccccc1)N1CC(N2CCC3(CC2)C(=O)NCN3c2ccccc2)C1` (stereo unspecified) was 82.9% (inactive).
`O=C(NCCN1CCC2(CC1)C(=O)NCN2c1ccccc1)c1ccnnc1`: the remaining activity was 101% (inactive).
With `CCCCCC(=O)NCCN1CCC2(CC1)C(=O)NCN2c1cccc(F)c1`, the remaining activity was 80.7% (inactive).
The value for `O=C(NCCCN1CCC2(CC1)C(=O)NCN2c1ccccc1)c1ccc2ccccc2c1` was 98% (inactive).
The result for `O=C(CCN1CCC2(CC1)C(=O)NCN2c1ccccc1)Nc1cnc2ccccc2c1` reads 104% (inactive); that for `O=C(NCCN1CCC2(CC1)C(=O)NCN2c1cccc(F)c1)C(c1ccccc1)c1ccccc1`, 92.3% (inactive).
The result for `O=C(NCCN1CCC2(CC1)C(=O)NCN2c1ccccc1)c1ncc[nH]1` reads 113% (inactive); that for `O=C(CN1CCC2(CC1)C(=O)NCN2c1ccccc1)c1ccccc1`, 106% (inactive); that for `C[C@@H](CN1CCC2(CC1)C(=O)NCN2c1ccc(F)c(F)c1)NC(=O)c1cc2cc(F)ccc2[nH]1`, 4.81% (active).
Turning to `O=C(NCCN1CCC2(CC1)C(=O)NCN2c1ccc(F)cc1)c1cc2ccccc2[nH]1`, the remaining activity is 8.73% (active).
The result for `O=C(NCCN1CCC2(CC1)C(=O)NCN2c1cccc(Cl)c1)c1ccc(F)cc1` reads 65.4% (inactive).
The result for `CC(C)[C@@H](CN1CCC2(CC1)C(=O)NCN2c1ccccc1)NC(=O)c1ccc(Cl)cc1` reads 59.4% (inactive).
`O=C(NCCN1CCC2(CC1)C(=O)NCN2c1cccc(F)c1)c1ccc(-c2ccccc2)cc1`: the remaining activity was 101% (inactive).
The result for `CC(C)[C@@H](CN1CCC2(CC1)C(=O)NCN2c1ccccc1)NC(=O)c1cc2cc(F)ccc2[nH]1` reads 57.1% (inactive).
The value for `O=C1c2ccccc2C(=O)N1CCCN1CCC2(CC1)C(=O)NCN2c1ccccc1` was 81% (inactive); that for `O=C(NCCN1CCC2(CC1)C(=O)NCN2c1ccc(F)c(F)c1)c1ccc(F)cc1` was 49.6% (active).
The value for `O=C(NCCN1CCC2(CC1)C(=O)NCN2c1ccccc1)c1ccncn1` was 93.7% (inactive).
Take `O=C(c1ccc2ccccc2c1)N1CCCC1CN1CCC(n2c(=O)[nH]c3ccccc32)CC1` (stereo unspecified): the remaining activity is 49.9% (active) and 63.2% (inactive).
